In PubChem BioAssay (NCATS):
“And” between values parts separate entries of the source, which are not always exact repeats. Equal entries are not always repeated. Inconclusive results are not listed. The source made the active and inactive calls. Unless noted, the call rests on the fitted dose curve.

Tests used:
[1] = biological target: Bile acid receptor (Homo sapiens) (UniProt Q96RI1); assay: qHTS assay for small molecule agonists of farnesoid X receptor signaling (AID 588527); settings: HEK293T FXR-UAS-bla, beta-lactamase ratio, 16 h; activation: stronger effect = higher value;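 further: series mostly up to about 77 µM; 0% = vehicle basal and 100% = reference agonist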
Procedure, shortened: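 FXR-UAS-bla HEK293T, 10% dialyzed FBS; cpds up to 92 uM titration, 16 h 37 C; CCF4 dye 2 h RT; fluorescence. Normalized to chenodeoxycholic acid 100 uM (100%) and DMSO (0%); Hill fit gives EC50, efficacy.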

[2] = biological target: Peroxisome proliferator-activated receptor delta (Homo sapiens) (UniProt Q03181); assay: qHTS assay for small molecule agonists of peroxisome proliferator-activated receptor delta signaling (AID 588534);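 further: 0% = DMSO basal wells and 100% = positive control agonist at 10 µM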
Procedure, shortened: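 Agonist-mode qHTS; reporter cells, 5 hrs 37 C pre-incubation; compound titration, 18 hrs 37 C; CCF4 dye, 2 hrs RT; fluorescence read. EC50/efficacy via Hill fit.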

[3] = qHTS assay for small molecule agonists of the antioxidant response element (ARE) signaling pathway (AID 651741; active means well fitted activation curve with a large enough effect in the signal ratio; the % refers to the signal ratio; further: potency means the concentration at half of the fitted maximal effect)
Procedure, shortened: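 Stably integrated ARE-beta-lactamase reporter HepG2 cells; 16 h compound incubation, 37 C; LiveBLAzer FRET substrate 2 h at room temperature; fluorescence intensity.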

[4] = qHTS assay for environmental chemicals that activate the Aryl hydrocarbon Receptor (AhR) signaling pathway (AID 651777; active means well fitted curve in the direction sought with a large enough effect; an effect the other way counts as inactive or inconclusive; further: nearly all actives have a fitted effect of over 15% in size; further: potency means the concentration at half of the fitted maximal effect; on activation: % of control where 0% means no effect); settings: 1A2-DRE human hepatoma cells, luciferase, 24 h; activation: stronger effect = higher value
Procedure, shortened: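 Human hepatoma 1A2-DRE cells, stably carrying a dioxin response element and CYP1A2 promoter driving luciferase, were exposed to compounds for 24 hr at 37 C and 5% CO2. Luciferase signal was then read after 30 min One-Glo at room temperature.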

[5] = qHTS assay for small molecule agonists of the antioxidant response element (ARE) signaling pathway measured by Nrf2-dependant transcriptional activity (AID 720636; active means well fitted curve in the direction sought with a large enough effect in the repeat runs; an effect the other way counts as inactive or inconclusive; further: potency means the concentration at half of the fitted maximal effect; on activation: % of control where 0% means no effect)
Procedure, shortened: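 ARE-luc HepG2 cells carrying an Nrf2-responsive luciferase reporter were plated in medium with 1% dialyzed FBS, left 6 hr at 37 C to attach, then exposed to compound for 16 hr. Luciferase luminescence was read after ONE-Glo addition.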

[6] = biological target: Glucocorticoid receptor (Homo sapiens) (UniProt P04150); assay: qHTS assay for small molecule agonists of glucocorticoid receptor signaling (AID 588532; active means well fitted curve in the direction sought with a large enough effect in the signal ratio, with a control signal flat; the % refers to the signal ratio;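 further: 100% = dexamethasone at 0.1 µM and 0% = DMSO only wells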); settings: HeLa MMTV-bla, beta-lactamase ratio, agonist, 18 h; activation: stronger effect = higher value, percent of dexamethasone control, DMSO zero
Procedure, shortened: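 Cells were plated and rested 3-5 h at 37 C, compounds were added in titration and incubated 18 h, then CCF4 substrate was loaded for 2 h at RT before reading blue/green fluorescence. EC50 came from Hill-equation fitting.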

[7] = biological target: Glucocorticoid receptor (Homo sapiens) (UniProt P04150); assay: qHTS assay for small molecule antagonists of glucocorticoid receptor signaling (AID 588533; active means well fitted inhibition curve with a large enough effect in the signal ratio, with a control signal flat, not every such curve was filed as active; the % refers to the signal ratio; further: on the % scale 0 is the no-effect control and ±100 the full control effect)
Procedure, shortened: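 Antagonist-mode qHTS: compound titrations added to GRE-bla HeLa cells, then dexamethasone 2 nM final; 18 h, 37 C. CCF4 FRET fluorescence normalized to dexamethasone and DMSO; IC50 from Hill fit.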

[8] = qHTS assay for small molecule antagonists of peroxisome proliferator-activated receptor delta signaling (AID 588535; active means well fitted inhibition curve with a large enough effect in the signal ratio, with a control signal flat, not every such curve was filed as active; the % refers to the signal ratio;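 on max response: cells co-treated with a PPAR-delta agonist as stimulator during compound exposure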); settings: HEK293T PPARd-UAS-bla, beta-lactamase FRET ratio, 18 h; 460 nm channel
Procedure, shortened: (§1)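 Fluorescence from CCF4-loaded GeneBLAzer PPAR-delta-UAS-bla HEK293T cells (2 hrs RT loading) quantified reporter inhibition after an 18 hr, 37 C compound exposure across a titration.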

[9] = biological target: Peroxisome proliferator-activated receptor delta (Homo sapiens) (UniProt Q03181); assay: as above
Procedure, shortened: as §1

[10] = biological target: Peroxisome proliferator-activated receptor gamma (Homo sapiens) (UniProt P37231); assay: qHTS assay for small molecule agonists of peroxisome proliferator-activated receptor gamma signaling (AID 588536; active means well fitted curve in the direction sought with a large enough effect in the signal ratio, with a control signal flat, not every such curve was filed as active; the % refers to the signal ratio;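 further: 0% = DMSO basal wells and 100% = rosiglitazone at 2 µM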)
Procedure, shortened: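 Compound treatment: 16 h, 37 C, HEK293 GeneBLAzer cells. Detection: CCF4, 2 h RT. Values: Hill-fit EC50, efficacy as % of 2 uM rosiglitazone.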

[11] = biological target: Peroxisome proliferator-activated receptor gamma (Homo sapiens) (UniProt P37231); assay: qHTS assay for small molecule antagonists of peroxisome proliferator-activated receptor gamma signaling (AID 588537; active means well fitted inhibition curve with a large enough effect in the signal ratio, with a control signal flat, not every such curve was filed as active; the % refers to the signal ratio;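 further: reporter cells co-stimulated with 50 nM rosiglitazone agonist during compound treatment; % of control where 0% means no effect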)
Procedure, shortened: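 Fluorescence at 460 and 530 nm (405 nm excitation) reported beta-lactamase cleavage of CCF4 after 2 h room-temperature loading. HEK293 reporter cells in 1% charcoal/dextran-treated FBS had received compound and rosiglitazone for 16 h.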

[12] = biological target: Vitamin D3 receptor (Homo sapiens) (UniProt P11473); assay: qHTS assay for small molecule agonists of vitamin D receptor signaling (AID 588543);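 further: 0% = DMSO basal and 100% = reference agonist control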
Procedure, shortened: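 Reporter cells (HEK293T, VDR-UAS-bla) were seeded in medium with 2% charcoal-stripped serum and incubated 5 h, then compounds in concentration series were added for 16 h at 37 °C. Stimulation was scaled between DMSO basal and 50 nM 1α,25-dihydroxyvitamin D3.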

[13] = qHTS assay for small molecule agonists of retinoid X receptor alpha signaling (AID 588544); settings: HEK293T RXRa-UAS-bla, beta-lactamase reporter, 18 h; 530 nm emission;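 on activation: 0% = DMSO basal wells and 100% = reference agonist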
[14] = biological target: Retinoic acid receptor RXR-alpha (Homo sapiens) (UniProt P19793); assay: as above
[15] = qHTS assay for small molecule antagonists of retinoid X receptor alpha signaling (AID 588546; active means well fitted inhibition curve with a large enough effect in the signal ratio, with a control signal flat, not every such curve was filed as active; the % refers to the signal ratio; further: potency means the concentration at half of the fitted maximal effect); settings: HEK293T RXRa-UAS-bla, beta-lactamase ratio, antagonist mode; measured here: W530 green channel, cytotoxicity proxy
Procedure, shortened: (§2)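 Beta-lactamase reporter inhibition, read as CCF4 fluorescence ratio (ex 405, em 460/530 nm) after 2 h at RT. HEK293T UAS-bla cells, 2500/well, were stimulated with 9-cis-RA at 500 or 100 nM final alongside test compound for 18 h at 37 C.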

[16] = biological target: Thyroid hormone receptor beta (Homo sapiens) (UniProt P10828); assay: qHTS assay for small molecule antagonists of thyroid hormone receptor beta signaling (AID 588547; active means well fitted inhibition curve with a large enough effect in the signal ratio, with a control signal flat, not every such curve was filed as active; the % refers to the signal ratio;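 further: cells stimulated with 0.4 nM T3 agonist during compound exposure; series mostly up to about 77 µM; on the % scale 0 is the no-effect control and ±100 the full control effect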); settings: TR-UAS-bla HEK293, beta-lactamase ratio, antagonist mode, 18 h
Procedure, shortened: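 TR-UAS-bla GripTite HEK293 cells in 2% charcoal/dextran FBS medium; compounds 0.59 nM to 92 uM with T3 at 0.4nM final, 18 h at 37 C. Beta-lactamase read by CCF4 fluorescence (460/530 nm); Hill fits gave IC50 and efficacy.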

[17] = qHTS assay for small molecule activators of the p53 signaling pathway (AID 651743; active means well fitted activation curve with a large enough effect in the signal ratio, not every such curve was filed as active; the % refers to the signal ratio; further: series mostly up to about 92 µM; % of control where 0% means no effect); settings: HCT-116 p53RE-bla, beta-lactamase FRET ratio, 16 h; activation: stronger effect = higher value
Procedure, shortened: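 Following 16 hours of compound exposure at 37 C, HCT-116 cells bearing the p53RE-bla reporter were loaded with LiveBLAzer B/G FRET substrate for 2 hours at room temperature and fluorescence intensity was recorded.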

[18] = biological target: Peroxisome proliferator-activated receptor alpha (Homo sapiens) (UniProt Q07869); assay: qHTS assay for small molecule agonists of the peroxisome proliferator-activated receptor alpha (PPARalpha) signaling pathway (AID 651778; active means well fitted curve in the direction sought with a large enough effect; an effect the other way counts as inactive or inconclusive; further: % of control where 0% means no effect); settings: PathHunter PPARalpha complementation, chemiluminescence, 6 h; max response: stronger effect = higher value
Procedure, shortened: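 Enzyme-fragment complementation assay in which ligand-bound PPARalpha translocates and forms an active enzyme that generates chemiluminescence. Cells were plated overnight, exposed to compound for 6 hr at 37 C, and then given detection reagent for 60 min at room temperature.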

[19] = qHTS assay for small molecule agonists of the antioxidant response element (ARE) signaling pathway measured by Nrf2-dependant transcriptional activity - cell viability counter screen (AID 720653; active means well fitted curve in the direction sought with a large enough effect in the repeat runs; an effect the other way counts as inactive or inconclusive; further: on the % scale 0 is the no-effect control and ±100 the full control effect); settings: ARE-bla HepG2 viability, CellTiter-Glo ATP luminescence, 16 h; max response: stronger effect = lower value
Procedure, shortened: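 ARE-bla HepG2 cells treated with compounds for 16 h at 37C; this counter screen measures viability as intracellular ATP by CellTiter-Glo luminescence after 30 min at room temperature.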

[20] = qHTS assay for cell viability of HEK293 cells (AID 743288; active means well fitted curve in the direction sought with a large enough effect; an effect the other way counts as inactive or inconclusive; further: on the % scale 0 is the no-effect control and ±100 the full control effect; nearly all actives have a fitted effect of over 50% in size); settings: ATP luminescence (CellTiter-Glo), 18 h; max response: stronger effect = lower value
Procedure, shortened: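 Viable-cell counts were inferred from luciferase-based ATP content in HEK293 cells seeded at 2,000/well, pre-incubated ≥5 h, then dosed with DMSO-solubilised compounds for 18 h at 37 C.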

[21] = qHTS assay for cell viability of the p53RE-bla HCT-116 cell line (AID 743292; active means well fitted curve in the direction sought with a large enough effect; an effect the other way counts as inactive or inconclusive; further: nearly all actives have a fitted effect of over 55% in size; further: potency means the concentration at half of the fitted maximal effect)
Procedure, shortened: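 CellSensor p53RE-bla HCT-116 cells, 4,000/well, preincubated 5 h at 37 C, then exposed to compounds in DMSO for 16 h at 37 C. Viability read as CellTiter-Glo luminescence (intracellular ATP) after 30 min at room temperature.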

[22] = biological target: Nuclear receptor subfamily 1 group I member 2 (Rattus norvegicus) (UniProt Q9R1A7); assay: qHTS assay for small molecule activators of the rat pregnane X receptor (rPXR) signaling pathway (AID 651751; call rule not given here; further: 0% is about no effect); settings: rPXR reporter cells, luciferase (One-Glo), 24 h
[23] = qHTS assay for small molecule activators of the human pregnane X receptor (PXR) signaling pathway (AID 720659; call rule not given here; further: 0% is about no effect)
[24] = biological target: Retinoic acid receptor RXR-alpha (Homo sapiens) (UniProt P19793); assay: qHTS assay for small molecule antagonists of retinoid X receptor alpha signaling (AID 588546); settings: HEK293T RXRa-UAS-bla, beta-lactamase ratio, antagonist mode; further: potency means the concentration at half of the fitted maximal effect
Procedure, shortened: as §2

[25] = biological target: Voltage-gated inwardly rectifying potassium channel KCNH2 (Homo sapiens) (UniProt Q12809); assay: qHTS Assay for Small Molecule Inhibitors of the Human hERG Channel Activity (AID 588834; active means well fitted curve in the direction sought with a large enough effect; an effect the other way counts as inactive or inconclusive;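 further: top concentration of the series differs between compounds; on the % scale 0 is the no-effect control and ±100 the full control effect; lower thallium flux fluorescence means stronger hERG block; nearly all actives have a fitted effect of over 50% in size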)
Procedure, shortened: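 Step 1: BacMam hERG transduction of U2OS, 4 hrs RT. Step 2: overnight 37 °C, plate 2000 cells/well, 4 hr. Step 3: FluxOR load, compound 10 min, stimulate, read fluorescence.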

[26] = qHTS assay for small molecule antagonists of the retinoid-related orphan receptor gamma (ROR-gamma) signaling pathway - cell viability counter screen (AID 720652; active means well fitted curve in the direction sought with a large enough effect in the repeat runs; an effect the other way counts as inactive or inconclusive;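 further: CHO reporter cells with doxycycline-induced ROR-gamma expression; series mostly up to about 92 µM; compound exposure lasted 16 hr before ATP read; on the % scale 0 is the no-effect control and ±100 the full control effect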)
Procedure, shortened: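 Steps: seed CHO cells bearing TET-inducible ROR and ROR response element-luciferase; rest 5 hr at 37 C; add compound, then doxycycline; incubate 16 hr; add CellTiter-Glo and read luminescence as ATP-based viability.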

[27] = biological target: Vitamin D3 receptor (Homo sapiens) (UniProt P11473); assay: qHTS assay for small molecule antagonists of vitamin D receptor signaling (AID 588541)
Procedure, shortened: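 VDR-UAS-bla HEK293T cells in 2% charcoal-stripped FBS were stimulated with 1-alpha,25-dihydroxyvitamin D3 (3 nM final) plus compound for 16 h at 37 C. The beta-lactamase CCF4 readout was normalized to 50 nM agonist and DMSO, and Hill fits gave IC50.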

Nuclear receptor subfamily 1 group I member 2 (Rattus norvegicus), sequence (Q9R1A7 whole entry, looked up): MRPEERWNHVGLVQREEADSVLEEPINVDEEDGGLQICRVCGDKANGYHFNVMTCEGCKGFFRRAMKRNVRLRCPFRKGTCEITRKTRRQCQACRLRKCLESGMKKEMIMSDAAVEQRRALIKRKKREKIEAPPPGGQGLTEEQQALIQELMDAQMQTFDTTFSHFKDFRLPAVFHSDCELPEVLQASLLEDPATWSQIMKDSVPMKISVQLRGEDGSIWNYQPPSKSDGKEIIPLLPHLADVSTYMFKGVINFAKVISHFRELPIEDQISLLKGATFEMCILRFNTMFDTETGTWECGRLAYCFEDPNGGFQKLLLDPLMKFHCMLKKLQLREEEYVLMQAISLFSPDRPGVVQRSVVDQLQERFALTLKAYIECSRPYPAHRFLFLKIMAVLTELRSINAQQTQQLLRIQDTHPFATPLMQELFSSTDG
Bile acid receptor (Homo sapiens), sequence (Q96RI1 whole entry, looked up): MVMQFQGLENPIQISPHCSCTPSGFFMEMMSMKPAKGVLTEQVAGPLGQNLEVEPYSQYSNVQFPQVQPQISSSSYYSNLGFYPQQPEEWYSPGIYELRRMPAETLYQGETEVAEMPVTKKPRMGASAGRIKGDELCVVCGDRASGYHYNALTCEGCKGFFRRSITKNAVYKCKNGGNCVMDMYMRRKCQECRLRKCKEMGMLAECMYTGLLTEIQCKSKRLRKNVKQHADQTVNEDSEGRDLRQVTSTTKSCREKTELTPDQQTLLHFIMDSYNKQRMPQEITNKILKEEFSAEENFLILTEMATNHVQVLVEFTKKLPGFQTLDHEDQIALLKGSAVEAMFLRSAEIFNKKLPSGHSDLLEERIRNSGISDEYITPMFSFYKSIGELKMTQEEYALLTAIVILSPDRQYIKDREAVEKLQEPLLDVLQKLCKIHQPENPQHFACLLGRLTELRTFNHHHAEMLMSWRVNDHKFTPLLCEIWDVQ
Peroxisome proliferator-activated receptor gamma (Homo sapiens), sequence (P37231 whole entry, looked up): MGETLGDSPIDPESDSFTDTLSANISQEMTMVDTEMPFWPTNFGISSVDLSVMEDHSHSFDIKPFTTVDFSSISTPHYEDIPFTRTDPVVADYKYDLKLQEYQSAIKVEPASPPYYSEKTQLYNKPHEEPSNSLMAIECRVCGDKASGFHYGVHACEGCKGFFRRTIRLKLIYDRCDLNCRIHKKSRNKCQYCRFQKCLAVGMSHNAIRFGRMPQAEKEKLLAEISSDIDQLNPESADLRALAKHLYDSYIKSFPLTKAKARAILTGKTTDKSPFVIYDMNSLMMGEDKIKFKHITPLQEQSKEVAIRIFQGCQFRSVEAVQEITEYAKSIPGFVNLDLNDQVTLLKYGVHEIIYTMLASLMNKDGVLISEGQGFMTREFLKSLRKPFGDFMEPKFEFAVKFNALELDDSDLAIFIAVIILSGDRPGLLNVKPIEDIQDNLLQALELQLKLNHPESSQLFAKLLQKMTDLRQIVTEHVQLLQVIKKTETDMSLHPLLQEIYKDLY
Glucocorticoid receptor (Homo sapiens), sequence (P04150 whole entry, looked up): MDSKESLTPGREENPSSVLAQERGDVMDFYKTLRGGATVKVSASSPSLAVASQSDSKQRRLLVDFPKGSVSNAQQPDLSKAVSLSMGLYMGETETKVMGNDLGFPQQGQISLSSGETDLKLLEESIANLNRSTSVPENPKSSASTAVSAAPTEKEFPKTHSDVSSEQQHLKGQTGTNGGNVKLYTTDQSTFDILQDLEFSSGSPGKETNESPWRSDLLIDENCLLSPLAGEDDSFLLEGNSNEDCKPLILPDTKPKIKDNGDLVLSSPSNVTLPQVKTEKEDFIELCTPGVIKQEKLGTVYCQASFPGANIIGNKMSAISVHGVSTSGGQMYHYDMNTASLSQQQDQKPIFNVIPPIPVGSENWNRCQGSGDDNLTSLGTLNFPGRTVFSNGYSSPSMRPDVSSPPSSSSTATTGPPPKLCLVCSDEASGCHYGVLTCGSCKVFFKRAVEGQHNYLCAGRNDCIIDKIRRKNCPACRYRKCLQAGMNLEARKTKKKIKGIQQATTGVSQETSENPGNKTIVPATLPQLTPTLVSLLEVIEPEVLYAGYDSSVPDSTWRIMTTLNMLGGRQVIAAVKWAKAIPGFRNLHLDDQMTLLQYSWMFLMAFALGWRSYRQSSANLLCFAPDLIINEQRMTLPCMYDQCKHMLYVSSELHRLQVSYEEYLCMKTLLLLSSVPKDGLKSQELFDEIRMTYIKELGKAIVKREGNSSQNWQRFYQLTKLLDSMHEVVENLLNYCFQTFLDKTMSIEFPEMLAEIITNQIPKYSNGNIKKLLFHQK
Retinoic acid receptor RXR-alpha (Homo sapiens), sequence (P19793 whole entry, looked up): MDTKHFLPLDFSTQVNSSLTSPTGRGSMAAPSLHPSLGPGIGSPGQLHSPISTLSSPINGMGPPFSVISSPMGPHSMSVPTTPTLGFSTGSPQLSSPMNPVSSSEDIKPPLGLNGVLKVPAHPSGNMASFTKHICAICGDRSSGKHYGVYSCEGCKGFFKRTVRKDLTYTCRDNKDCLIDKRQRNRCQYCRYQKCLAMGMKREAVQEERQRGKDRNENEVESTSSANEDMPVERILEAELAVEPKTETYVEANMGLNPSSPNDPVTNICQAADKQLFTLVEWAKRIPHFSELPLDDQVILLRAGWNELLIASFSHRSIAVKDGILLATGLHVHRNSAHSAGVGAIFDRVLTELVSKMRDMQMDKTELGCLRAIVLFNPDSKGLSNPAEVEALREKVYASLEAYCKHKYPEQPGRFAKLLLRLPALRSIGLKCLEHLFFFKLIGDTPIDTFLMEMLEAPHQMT
Peroxisome proliferator-activated receptor delta (Homo sapiens), sequence (Q03181 whole entry, looked up): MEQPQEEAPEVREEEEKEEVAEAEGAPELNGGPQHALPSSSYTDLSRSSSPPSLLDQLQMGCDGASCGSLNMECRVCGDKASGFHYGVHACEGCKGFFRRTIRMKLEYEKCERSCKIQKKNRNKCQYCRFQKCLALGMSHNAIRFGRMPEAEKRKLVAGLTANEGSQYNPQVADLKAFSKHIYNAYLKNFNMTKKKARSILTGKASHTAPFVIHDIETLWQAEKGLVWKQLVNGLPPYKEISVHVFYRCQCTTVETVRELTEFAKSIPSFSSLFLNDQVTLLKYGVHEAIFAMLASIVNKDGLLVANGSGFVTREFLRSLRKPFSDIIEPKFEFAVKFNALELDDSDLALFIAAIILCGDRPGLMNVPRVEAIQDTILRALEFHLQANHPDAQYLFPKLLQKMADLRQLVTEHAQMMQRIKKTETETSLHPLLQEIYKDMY
Vitamin D3 receptor (Homo sapiens), sequence (P11473 whole entry, looked up): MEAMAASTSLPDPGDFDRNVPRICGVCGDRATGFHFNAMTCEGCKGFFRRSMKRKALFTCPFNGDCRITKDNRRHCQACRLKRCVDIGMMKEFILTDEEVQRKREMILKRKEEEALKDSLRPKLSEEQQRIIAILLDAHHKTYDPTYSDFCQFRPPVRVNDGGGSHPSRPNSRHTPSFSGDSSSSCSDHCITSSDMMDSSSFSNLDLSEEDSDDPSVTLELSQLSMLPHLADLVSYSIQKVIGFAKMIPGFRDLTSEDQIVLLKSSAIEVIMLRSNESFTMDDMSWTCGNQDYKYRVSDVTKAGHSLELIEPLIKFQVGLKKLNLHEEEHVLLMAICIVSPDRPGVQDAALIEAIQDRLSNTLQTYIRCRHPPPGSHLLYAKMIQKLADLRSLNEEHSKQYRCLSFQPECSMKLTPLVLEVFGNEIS
Peroxisome proliferator-activated receptor alpha (Homo sapiens), sequence (Q07869 whole entry, looked up, the tested form may be a part): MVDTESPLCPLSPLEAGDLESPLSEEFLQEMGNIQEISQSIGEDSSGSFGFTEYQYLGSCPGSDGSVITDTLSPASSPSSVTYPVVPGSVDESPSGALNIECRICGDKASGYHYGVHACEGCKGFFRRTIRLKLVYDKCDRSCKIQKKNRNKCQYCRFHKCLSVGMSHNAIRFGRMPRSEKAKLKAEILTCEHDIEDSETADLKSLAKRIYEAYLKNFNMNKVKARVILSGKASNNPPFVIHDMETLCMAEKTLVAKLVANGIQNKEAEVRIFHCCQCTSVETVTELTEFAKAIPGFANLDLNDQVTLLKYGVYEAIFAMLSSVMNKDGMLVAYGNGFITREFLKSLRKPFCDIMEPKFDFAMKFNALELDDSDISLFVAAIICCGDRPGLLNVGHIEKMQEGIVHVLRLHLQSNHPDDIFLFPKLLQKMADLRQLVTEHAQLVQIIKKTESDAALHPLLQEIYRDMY
Thyroid hormone receptor beta (Homo sapiens), sequence (P10828 whole entry, looked up): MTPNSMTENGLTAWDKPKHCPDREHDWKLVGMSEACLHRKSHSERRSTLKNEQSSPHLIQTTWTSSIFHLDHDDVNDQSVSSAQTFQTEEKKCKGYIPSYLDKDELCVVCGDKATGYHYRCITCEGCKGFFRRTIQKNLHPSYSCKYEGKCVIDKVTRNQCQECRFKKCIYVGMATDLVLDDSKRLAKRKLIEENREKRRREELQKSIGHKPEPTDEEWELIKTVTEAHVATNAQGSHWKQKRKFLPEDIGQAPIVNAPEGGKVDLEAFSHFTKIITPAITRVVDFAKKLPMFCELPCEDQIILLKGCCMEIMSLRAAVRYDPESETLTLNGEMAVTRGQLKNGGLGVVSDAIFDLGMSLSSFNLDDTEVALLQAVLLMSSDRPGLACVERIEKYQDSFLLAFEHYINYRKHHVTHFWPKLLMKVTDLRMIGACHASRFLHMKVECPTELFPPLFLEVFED

CCCCOC(=O)[C@@H](C)Oc1ccc(Oc2ccc(C(F)(F)F)cn2)cc1
inactive: activation [1] -2.63% | outcome [2]

O=C(O)c1ccc(Cl)c(Cl)c1
inactive: activation [1] -2.87% | outcome [2]

CCCC(Cl)CCCC(Cl)CCC(Cl)CCC(Cl)CCC(Cl)CCCC(Cl)CCC (stereo not given)
inactive: activation [1] 1.98% | outcome [2]

CS/C(=N\O)C(=O)N(C)C
inactive: activation [1] -1.99% | outcome [2]

CC1(C)C(=O)N(Br)C(=O)N1Br
inactive: activation [1] 1.27% | outcome [2]

CC1=CC(=O)CC(C)(C)C1(O)/C=C/C(C)=C\C(=O)O (stereo not given)
inactive: activation [1] -3.19% | outcome [2]

O=C1CCC(=O)O1
inactive: activation [1] -2.49% | outcome [2]

CCCCO
inactive: activation [1] 0.769% and 0.512% | outcome [2]

CCCCC(CC)CNCC(CC)CCCC (stereo not given)
inactive: activation [1] -2.36% | outcome [2]

CCc1ccc(C(c2ccc(CC)cc2)C(Cl)Cl)cc1
inactive: activation [1] 3.04% | outcome [2]

c1ccc2cc3c(ccc4ccccc43)cc2c1
active: Potency [3] 12.2 µM | Potency [4] 22.4 µM | Potency [5] 30.6 µM
inactive: activation [1] 2.13%

O=C(O)COc1ccc(Cl)cc1
0.278%: max response [15]
inactive: activation [6] -1.72% | Potency [7] | outcome [2] | Potency [9] | Potency [10] | Potency [11] | outcome [12] | Potency [14] | activity change % (negative = inhibition) [16] -4.24% | activation [17] -0.56% | activation [4] 1.68% | max response [18] -2.55% | Potency [5] | max response [19] 1.53% | max response [20] -5.08% | Potency [21] | max response [22] -5.77% | outcome [23]
9.9%: max response [8]
18.4%: max response [13]

Cc1nn(C)c(Oc2ccccc2)c1/C=N/OCc1ccc(C(=O)OC(C)(C)C)cc1
active: Potency [3] 0.154 µM
inactive: activation [1] 6.71%

Cc1cccc2ccccc12
inactive: activation [1] -0.539% | outcome [2]

CN(c1c(Br)cc(Br)cc1Br)c1c([N+](=O)[O-])cc([N+](=O)[O-])cc1C(F)(F)F
active: Potency [24] 8.91 µM | Potency [3] 5.45 µM | Potency [21] 7.08 µM
-24%: max response [15]
inactive: activation [1] 1.9% | outcome [12] | activation [4] -7.94% | max response [18] -2.57% | Potency [5] | max response [22] -14.1%

C=C[Si](OCCOC)(OCCOC)OCCOC
inactive: activation [1] -1.57% | outcome [2]

c1ccccc1
inactive: activation [1] -0.124% [middle of 4 runs] | outcome [2] | Potency [9] | Potency [14] | Potency [25] | Potency [26]
-9.22% and -21.5% and 24.9%: max response [8]
-2.6% and -9.93% and -11.1%: max response [13]

[CH3][Sn]([Cl])([Cl])[Cl]
-11.9%: max response [13]
-11%: max response [15]
inactive: activation [6] -3.55% | Potency [7] | outcome [2] | Potency [9] | Potency [10] | Potency [11] | Potency [27] | outcome [12] | Potency [14] | max response [24] -14.8% | activation [17] -2.75% | max response [18] 0.635% | Potency [5] | max response [19] -16% | max response [20] -18.6% | Potency [21] | max response [22] -7.26% | outcome [23]
-4.62%: max response [8]
